The structures appear in SMILES notation. Calls of active or inactive are those of the source. The call rests on the fitted dose curve; in most records, active means well fitted activation curve with a large enough effect; inconclusive means small, poorly fitted or top-dose-only effect; inactive means no such curve, though single readings can be large or run the other way.
Potency means the concentration at half of the fitted maximal effect.

A short description of the test: Confirmatory qHTS for Identification of Small Molecule Activators of Huntingtin-Antisense Promoter Activity. To be noted: HEK293 HTT-AS promoter firefly luciferase reporter, 24 h; series mostly up to 57.5 µM; activity change, positive = activation: at the top concentration. In outline:
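Activity normalized between vehicle control (0%) and zero RLU (-100%) from firefly luminescence (Dual-Glo). Compounds, up to 57.5 uM final, incubated 24 h at 37C on HEK293 reporter cells plated 24 h earlier.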
In general terms: qHTS replaces the single test concentration by a dilution series.
Take `CCc1ccccc1-n1nnc(-c2nsc(NC(=O)c3ccc(C)c(C)c3)n2)c1C`: the “activity change, positive = activation” value was -72.1% (inactive).

In the case of `CCOc1ccc(C(=O)Nc2ccc3c(c2)CCCN3S(=O)(=O)c2ccc(C)cc2)cc1`, the “activity change, positive = activation” value is -48.7% (inactive).

Consider `Cc1ccc(C2=CC(c3ccc(Cl)cc3)n3nc(-c4ccc(C)cc4)nc3N2)cc1` (configuration not stated), for which the “activity change, positive = activation” value is -3.5% (inactive).

In the case of `COc1ccccc1C(=O)Nc1nc2n(n1)C(c1ccc(F)cc1)C=C(c1ccc(Cl)cc1)N2` (configuration not stated), the “activity change, positive = activation” value is -13.7% (inactive).

As to `O=c1[nH]c2ccc(NCc3ccc(-c4ccccc4)o3)cc2[nH]1`, the “activity change, positive = activation” value is -25.6% (inactive).

With `COc1cccc(OCc2nc3ccccc3n2CCOc2ccccc2)c1`, the “activity change, positive = activation” value is -49.6% (inactive).

Take `COc1cc(OC)c(C2C=C(c3ccc(C)cc3)Nc3c(C(=O)Nc4ccccc4)cnn32)cc1OC` (configuration not stated): the “activity change, positive = activation” value was 0.432% (inactive).

Regarding `Cc1nc2sccn2c(=O)c1S(=O)(=O)Nc1ccc(N2CCOCC2)c(Cl)c1`, the “activity change, positive = activation” value was -36.8% (inactive).

`CCc1ccc(NC(=O)C2CCCN2S(=O)(=O)c2ccc3c(c2)CCCC(=O)N3)cc1` (configuration not stated): the “activity change, positive = activation” value was -65.4% (inactive).

For `CN(C)Cc1ccc(-c2nc3cccc4c3n2CCNC4=O)cc1`, the Potency was 30100 nM (active).

In the case of `CCOc1ccc(NC(=O)c2ccc(F)c(S(=O)(=O)NCc3ccc4c(c3)OCO4)c2)cc1`, the “activity change, positive = activation” value was -56.8% (inactive).

`Cc1ccc(SCc2nc(-c3ccc(C(=O)NCc4ccccc4Cl)cc3)oc2C)cc1`: the “activity change, positive = activation” value was -12.5% (inactive).

On to `CCOc1ccc(CNC(=O)c2ccc(Sc3ccc(Cl)cc3)c(NC(C)=O)c2)cc1OC`, for which the “activity change, positive = activation” value is -61.1% (inactive).

Regarding `Cc1cc(F)ccc1NC(=O)C1CCCN(C(=O)c2cnn(-c3ccccc3)c2-n2cccc2)C1` (configuration not stated), the “activity change, positive = activation” value is -38.7% (inactive).

On to `COc1ccccc1N1CCN(C(=O)C2CCCN(S(=O)(=O)c3ccc4c(c3)oc(=O)n4C)C2)CC1` (configuration not stated), for which the “activity change, positive = activation” value was -45.3% (inactive).

`COc1ccc(NC(=O)c2ccc(-c3nc(CSc4ccc(C)cc4)c(C)o3)cc2)cc1Cl`: the “activity change, positive = activation” value was -52.9% (inactive).

Regarding `Cc1ccc(S(=O)(=O)Nc2cccc(-c3ccc(N4CCCCC4)nn3)c2)s1`, the Potency was 1510 nM (active).

In the case of `CC(=O)N1CCc2c(sc(NC(=O)CSc3ccccc3)c2-c2nc3ccccc3s2)C1`, the “activity change, positive = activation” value was -67.3% (inactive).

`Cc1ccc(NC(=O)c2ccc(C)c(S(=O)(=O)N3CCCCCC3)c2)cc1`: the “activity change, positive = activation” value is -54.7% (inactive).

Take `Cc1ccccc1-c1noc(CSc2nc3ccccc3[nH]2)n1`: the “activity change, positive = activation” value was -83.7% (inactive).

For the molecule `Cc1cccc(N2CCN(C(=O)c3ccc(NC(=O)c4nsc5ccccc45)cc3)CC2C)c1` (configuration not stated), the Potency was 338 nM (active).

Consider `COc1ccc(CNC(=O)c2ccc3c(c2)CCN3S(=O)(=O)c2ccc(Cl)cc2)cc1`, for which the “activity change, positive = activation” value was -23.1% (inactive).

The record behind these values is PubChem BioAssay AID1508622 (National Center for Advancing Translational Sciences (NCATS), 2021).
